# “And” between values parts separate entries of the source, which are not always exact repeats. Equal values may be shown once. Inconclusive results are not listed. Where a call stands in place of a potency, no number is given. More than one record can exist for a structure, and the calls need not agree. The source made the active and inactive calls. Calls follow the shape of the dose curve; as a rule, active = well fitted curve in the direction sought with a large enough effect in the repeat runs; inconclusive = weak or mixed curves; inactive = no such curve, though single readings can be large; an effect the other way counts as inactive or inconclusive.
# Columns and labels:
# [1] = qHTS RealTime-Glo MT Cell Viability Assay in HepG2 cells - 40 hour (AID 1224870); conditions: RealTime-Glo luminescence; series mostly up to 76.8 µM; also: nearly all actives have a fitted effect of over 50% in size
# Summary of the method: (§1)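 Real-time viability: cells seeded at 600 per well together with NanoLuc and cell-permeant prosubstrate, compounds added after 5 h incubation. Luminescence tracked at 0, 8, 16, 24, 32 and 40 h of exposure.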
# [2] = A CellTox Green Cytotoxicity Assay to monitor cytotoxicity in HEK293 cells - 40 hour (AID 1224871); conditions: CellTox Green fluorescence; series mostly up to 76.8 µM; also: nearly all actives have a fitted effect of over 45% in size; also: potency is read from the fitted curve at half-maximal effect
# Summary of the method: (§2)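 Each value comes from one timepoint of a single continuous run in which HEK293 cells with CellTox Green were exposed to compound for up to 40 h at 37 C, dye fluorescence rising with cell death.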
# [3] = qHTS RealTime-Glo MT Cell Viability Assay in HEK293 cells - 16 hour (AID 1224872); conditions: RealTime-Glo luminescence; series mostly up to 76.8 µM; also: nearly all actives have a fitted effect of over 50% in size; also: potency is read from the fitted curve at half-maximal effect
# Summary of the method: (§3)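 Assay medium contained NanoLuc luciferase plus cell-permeant prosubstrate, added with HEK293 cells at 600 cells/well. After 5 h at 37 C/5% CO2 compounds were added; plates stayed at 37 C for 40 h with serial luminescence reads.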
# [4] = qHTS RealTime-Glo MT Cell Viability Assay in HepG2 cells - 8 hour (AID 1224873); conditions: RealTime-Glo luminescence; series mostly up to 76.8 µM; also: nearly all actives have a fitted effect of over 55% in size
# Summary of the method: as §1
# [5] = qHTS RealTime-Glo MT Cell Viability Assay in HEK293 cells - 40 hour (AID 1224874); conditions: RealTime-Glo luminescence; max response: stronger effect = lower value; also: nearly all actives have a fitted effect of over 50% in size; also: potency is read from the fitted curve at half-maximal effect
# Summary of the method: (§4)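 qHTS format; HEK293 cells with NanoLuc/prosubstrate reagent, 37 C/5% CO2 for 5 h pre-dosing; compounds 23 nL in DMSO; luminescence at each time point reflects viable cells.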
# [6] = qHTS RealTime-Glo MT Cell Viability Assay in HepG2 cells - 32 hour (AID 1224877); conditions: RealTime-Glo luminescence; series mostly up to 76.8 µM; also: nearly all actives have a fitted effect of over 55% in size
# Summary of the method: (§5)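 qHTS, HepG2, 600 cells/well, RealTime-Glo (NanoLuc + prosubstrate) added with cells; 5 h preincubation; DMSO compound addition; 37 C; luminescence at 0/8/16/24/32/40 h.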
# [7] = A CellTox Green Cytotoxicity Assay to monitor cytotoxicity in HepG2 cells - 24 hour (AID 1224878); conditions: CellTox Green fluorescence; series mostly up to 76.8 µM; also: nearly all actives have a fitted effect of over 45% in size
# Summary of the method: (§6)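 Continuous culture of HepG2 cells with a membrane-impermeant DNA dye; rising fluorescence marks dead cells. Compound exposure lasted up to 40 h at 37 C, with reads every 8 h from 0 h.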
# [8] = A CellTox Green Cytotoxicity Assay to monitor cytotoxicity in HepG2 cells - 40 hour (AID 1224879); conditions: CellTox Green fluorescence; series mostly up to 76.8 µM; also: nearly all actives have a fitted effect of over 40% in size; also: potency is read from the fitted curve at half-maximal effect
# Summary of the method: as §6
# [9] = A CellTox Green Cytotoxicity Assay to monitor cytotoxicity in HEK293 cells - 32 hour (AID 1224881); conditions: CellTox Green fluorescence; series mostly up to 76.8 µM; also: nearly all actives have a fitted effect of over 40% in size; also: potency is read from the fitted curve at half-maximal effect
# Summary of the method: as §2
# [10] = A CellTox Green Cytotoxicity Assay to monitor cytotoxicity in HepG2 cells - 0 hour (AID 1224882); conditions: CellTox Green fluorescence; series mostly up to 76.8 µM; also: nearly all actives have a fitted effect of over 35% in size
# Summary of the method: as §6
# [11] = A CellTox Green Cytotoxicity Assay to monitor cytotoxicity in HepG2 cells - 32 hour (AID 1224883); conditions: CellTox Green fluorescence; series mostly up to 76.8 µM; also: nearly all actives have a fitted effect of over 50% in size; also: potency is read from the fitted curve at half-maximal effect
# Summary of the method: as §6
# [12] = A CellTox Green Cytotoxicity Assay to monitor cytotoxicity in HEK293 cells - 8 hour (AID 1224884); conditions: CellTox Green fluorescence; series mostly up to 76.8 µM; also: nearly all actives have a fitted effect of over 35% in size
# Summary of the method: as §2
# [13] = qHTS RealTime-Glo MT Cell Viability Assay in HepG2 cells - 16 hour (AID 1224885); conditions: RealTime-Glo luminescence; series mostly up to 76.8 µM; also: nearly all actives have a fitted effect of over 50% in size
# Summary of the method: as §5
# [14] = qHTS RealTime-Glo MT Cell Viability Assay in HEK293 cells - 24 hour (AID 1224886); conditions: RealTime-Glo luminescence; series mostly up to 76.8 µM; also: nearly all actives have a fitted effect of over 50% in size; also: potency is read from the fitted curve at half-maximal effect
# Summary of the method: as §3
# [15] = A CellTox Green Cytotoxicity Assay to monitor cytotoxicity in HEK293 cells - 16 hour (AID 1224888); conditions: CellTox Green fluorescence; series mostly up to 76.8 µM; also: nearly all actives have a fitted effect of over 35% in size
# Summary of the method: as §2
# [16] = qHTS RealTime-Glo MT Cell Viability Assay in HepG2 cells - 0 hour (AID 1224889); conditions: RealTime-Glo luminescence; series mostly up to 76.8 µM; also: nearly all actives have a fitted effect of over 50% in size
# Summary of the method: as §5
# [17] = A CellTox Green Cytotoxicity Assay to monitor cytotoxicity in HepG2 cells - 16 hour (AID 1224876); conditions: CellTox Green fluorescence; series mostly up to 76.8 µM; also: nearly all actives have a fitted effect of over 45% in size
# Summary of the method: as §6
# [18] = qHTS RealTime-Glo MT Cell Viability Assay in HEK293 cells - 0 hour (AID 1224880); conditions: RealTime-Glo luminescence; series mostly up to 76.8 µM; also: top concentration of the series differs between compounds; nearly all actives have a fitted effect of over 45% in size
# Summary of the method: as §4
# [19] = qHTS RealTime-Glo MT Cell Viability Assay in HEK293 cells - 8 hour (AID 1224887); conditions: RealTime-Glo luminescence; series mostly up to 76.8 µM
# Summary of the method: as §4
SMILES,Potency [1],Potency [2],Potency [3],Potency [4],max response [5],Potency [6],Potency [7],Potency [8],Potency [9],Potency [10],Potency [11],Potency [12],Potency [13],Potency [14],Potency [15],Potency [16],Potency [17],Potency [18],Potency [19],Potency [5]
CCCCCCCCC(=O)NCc1ccc(O)c(OC)c1,inactive,inactive,inactive,inactive,8.1% (inactive) and -1.04% (inactive),inactive,inactive,inactive,inactive,inactive,inactive,inactive,inactive,inactive,inactive,inactive,–,–,–,–
CCOc1cc(Oc2ccc(C(F)(F)F)cc2Cl)ccc1[N+](=O)[O-],inactive,inactive,–,inactive,-24.7% (inactive),inactive,inactive,inactive,inactive,inactive,inactive,inactive,inactive,–,inactive,inactive,inactive,inactive,–,–
N#CCCCl,inactive,inactive,inactive,inactive,2.74% (inactive) and -10.7% (inactive),inactive,inactive,inactive,inactive,inactive,inactive,inactive,inactive,inactive,inactive,inactive,–,inactive,inactive,–
CC(O)CCO (stereo not given),inactive,inactive,inactive,inactive,-0.607% (inactive) and 26.7% (inactive),inactive,inactive,inactive,inactive,inactive,inactive,inactive,inactive,inactive,inactive,inactive,–,inactive,inactive,–
O=[N+]([O-])c1ccc(O)c([N+](=O)[O-])c1,inactive,inactive,inactive,inactive,-16% (inactive),inactive,–,inactive,–,inactive,inactive,inactive,inactive,inactive,inactive,inactive,–,inactive,inactive,–
CCCCNC(=O)n1c(NC(=O)OC)nc2ccccc21,inactive,inactive,inactive,inactive,–,inactive,–,7.72 µM (active) and 11 µM (active),inactive,inactive,12.2 µM (active) and inactive,inactive,inactive,inactive,inactive,inactive,–,inactive,inactive,6.88 µM (active)
C[C@]12CCC(=O)C[C@@H]1CC[C@@H]1[C@@H]2CC[C@]2(C)[C@@H](O)CC[C@@H]12,inactive,43.1 µM (active) and inactive,21.6 µM (active),inactive,–,inactive,–,–,38.4 µM (active) and inactive,inactive,inactive,inactive,inactive,21.6 µM (active),inactive,–,–,–,inactive,21.6 µM (active)
CC(C)(c1cc(Cl)c(O)c(Cl)c1)c1cc(Cl)c(O)c(Cl)c1,inactive,inactive,inactive,inactive,-12.2% (inactive) and -31.9% (inactive),inactive,inactive,inactive,inactive,inactive,inactive,inactive,inactive,inactive,inactive,inactive,–,inactive,inactive,–
Cc1cccc(N)c1N,inactive,inactive,inactive,inactive,–,inactive,–,inactive,inactive,inactive,inactive,inactive,inactive,inactive,inactive,inactive,inactive,inactive,inactive,–
